According to ChEMBL document CHEMBL3988442, “University of Dundee, Small-Polar-MMV Screening Library” (2021):
In all, about 69,000 compounds went through this assay and about 30 (0.04%) showed an effect of 50% or more. What follows is part of a selection rich in strong results, with near analogues and random picks from the rest.

molecular target: T1, Histidine--tRNA ligase (Trypanosoma cruzi (strain CL Brener)) (UniProt Q4DA54); test: Trypanosoma cruzi histidyl tRNA synthetase (Tc-HisRS); type: functional; set-up: scale not given: direction of the effect not stated beside the values; settings: 30 µM
T1 sequence (whole entry): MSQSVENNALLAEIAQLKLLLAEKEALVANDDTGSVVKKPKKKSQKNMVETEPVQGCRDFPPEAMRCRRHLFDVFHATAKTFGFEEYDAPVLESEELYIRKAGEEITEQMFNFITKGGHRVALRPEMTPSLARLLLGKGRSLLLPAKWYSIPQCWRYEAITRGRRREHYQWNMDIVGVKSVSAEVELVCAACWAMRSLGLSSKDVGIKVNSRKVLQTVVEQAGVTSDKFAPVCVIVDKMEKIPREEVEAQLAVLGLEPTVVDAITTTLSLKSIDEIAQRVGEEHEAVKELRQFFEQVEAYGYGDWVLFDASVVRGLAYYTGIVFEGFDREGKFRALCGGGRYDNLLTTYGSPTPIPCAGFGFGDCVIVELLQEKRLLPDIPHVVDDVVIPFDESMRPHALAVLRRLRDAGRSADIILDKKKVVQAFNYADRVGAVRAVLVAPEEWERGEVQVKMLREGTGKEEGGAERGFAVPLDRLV

SMILES | Percent Effect
O=C(NCc1ccco1)[C@H]1CC[C@@H]2[C@@H](CCN2C2CCC2)O1 | 8.54%
Cn1nccc1C(=O)N1CCN(C(=O)C2CC2)[C@@H]2CS(=O)(=O)C[C@@H]21 | 4.47%
CN(C)C(=O)N1CCN(c2ccc3ccc(C(=O)NC4CC4)cn23)CC1 | 36.9%
CN1CCN2CCN(Cc3cnc(NCc4ccccc4)nc3)CC2C1 (stereo not given) | 9.88%
O=C1[C@H]2CC[C@H](CN(Cc3nnc(C4CC4)o3)C2)N1Cc1cscn1 | 8%
CC(C)Cn1cncc1CNC(=O)c1cccc(CC2CCNCC2)c1 | 1.62%
CCN1C(=O)COC[C@@H]1[C@H](O)c1ccc(NC(=O)COC)cc1 | -5.47%
CN(CC1CC1)c1ccc2ccc(C(=O)NC3CCCCC3)cn12 | 42.8%
COc1ccc(N2Cc3nc(N4CCCC4)ncc3C2=O)cc1Cl | -3.73%
COC[C@H]1CNC(=O)[C@@H]2CCN(Cc3cccc(C)n3)CC[C@H]12 | 3.92%
CCOc1ccc(CCC(=O)N2CC[C@H]3C(=O)NCCO[C@H]3C2)cc1 | 3.45%
CNc1cc(-c2ccccc2CN)c2cc[nH]c2n1 | 40.2%
CC(C)COC[C@@H]1CC[C@H]2[C@H](CCN2C(=O)c2ccncc2F)O1 | -2.8%
Cc1cc(CN2CC[C@H]3C(=O)N(c4ccccc4)CCO[C@H]3C2)no1 | 7.1%
Cc1cccnc1CN1CCN(CC(=O)N(C)C)[C@@H]2CS(=O)(=O)C[C@@H]21 | 7.03%
Cc1ccsc1C(=O)N1C[C@@H]2CN(Cc3ccoc3)CCO[C@@H]2C1 | 3.87%
O=C(c1ccsc1)N1C[C@H]2CN(Cc3cccc(F)c3)C(=O)[C@H]2C1 | 7.84%
CC(C)CN1CCS(=O)(=O)[C@@H]2CCN(S(=O)(=O)C3CC3)CC[C@@H]21 | 1.07%
Cc1nc(CNC2CCCN(c3cccnn3)C2)no1 (stereo not given) | 6.55%
CC(C)=CCN1C[C@H]2CC[C@@H]1CN(C(=O)c1ccc3c(c1)OCO3)C2 | -7.73%
NCC1Cc2cc(-c3nccc(N4CCC(O)CC4)n3)cc(F)c2O1 (stereo not given) | 33.7%
CCN1CC[C@@]2(C(=O)N3CCOCC3)CCN(C(=O)C(C)C)CC[C@@H]12 | 4.85%

SMILES | Percent Effect
CN(C)C(=O)[C@H]1C[C@H]2OCC[C@H]2N(Cc2ccc3ccccc3n2)C1 | 12.8%
CCOC(=O)[C@@H]1CN2CCNC[C@@H]2[C@H]1c1ccccc1 | 1.12%
CCO[C@@H]1CC[C@H]2[C@H]1OCCN2CCOCc1ccccc1 | 4.12%
NCC1Cc2cc(-c3nccc(N4CCC(O)CC4)n3)cc(Cl)c2O1 (stereo not given) | 53.1%
COc1ccc(CNC(=O)Nc2ccc(CN3CCOC3=O)cc2)cc1 | 2.12%
CNc1nc2c(s1)C(c1c(Cl)cccc1Cl)CC(=O)N2 (stereo not given) | 31.5%
Cc1cnc(N2CC[C@@H]3OC(COCC(=O)N(C)C)CC[C@@H]32)nc1 (stereo not given in full) | -0.614%
CN(Cc1ccsc1)C(=O)Nc1ccc(=O)n(C)c1 | 13%
Cc1ccc(CN2C[C@@H]3COC[C@]3(COc3ccc(C#N)cn3)C2)o1 | 4.39%
CC(=O)N1C[C@@H]2CC[C@H](C1)N(S(=O)(=O)c1ccc(F)cc1Cl)C2 | 3%
O=C1C[C@H]2[C@@H](CCN2C(=O)Cc2cccs2)N1CC1CC1 | 5.83%
c1ccc(CNc2ncc(CN3CCCN4CCC[C@H]4C3)cn2)cc1 | 48.1%
NC1CCN(C2CCN(c3ccc(-c4ccco4)cc3)CC2)CC1 | 43.5%
O=C(O)c1cncc(Cc2ccc(F)cc2)c1 | 62.8%
O=C(NCc1ccccc1)[C@H]1C[C@@H]2CN(S(=O)(=O)C3CC3)C[C@H]1O2 | 6.01%
COC(=O)c1ccc(CNC(=O)Nc2ccc(=O)n(C)c2)cc1 | 7.79%
Cc1ccc(C(=O)N2C[C@H]3CCC[C@@]3(COCC3CCOCC3)C2)o1 | 14.3%
COc1ccc(CN2CCN(C(=O)N(C)C)[C@@H]3CS(=O)(=O)C[C@@H]32)cc1F | 3.06%
CCN1CCN(S(=O)(=O)N2CCc3ccccc3C2)[C@H]2CS(=O)(=O)C[C@H]21 | 1.32%
CCOC(=O)[C@]12CCCN(Cc3ccco3)C[C@H]1CN(S(C)(=O)=O)C2 | 1.68%
O=C(NCc1cnn2cccnc12)c1cccc(CC2CCNCC2)c1 | 85.5%
CO[C@H]1C[C@@H]2CN(C(=O)c3ccc(C)s3)C[C@@H]2C1 | 8.05%

SMILES | Percent Effect
CC(C)CS(=O)(=O)N1C[C@H]2C[C@H](C(=O)N3CCN(C)CC3)[C@@H](C1)O2 | 7.78%
COc1ccc(C(C)C)cc1C1CC(=O)NCc2nc(N(C)C)sc21 (stereo not given) | 7.85%
Cc1ccc(N2CCCC3(COCCN(c4nccs4)C3)C2)nn1 (stereo not given) | 12.4%
C1CC(CN2C[C@@H]3C[C@@H](c4nnc(C5CC5)o4)O[C@@H]3C2)C1 | 0%
CC(C)c1nc(CNC2CCCN(c3cccnn3)C2)no1 (stereo not given) | 50.6%
Cn1cc(CN2CC[C@H]3C[C@H](c4nc(C5CC5)cs4)O[C@@H]3C2)cn1 | 1.67%
O=C1CC(c2ccccc2Br)c2sc(N3CCOCC3)nc2N1 (stereo not given) | 16.1%
Fc1cccc(CN2CCC(c3cc4ncccc4cn3)CC2)c1F | 33.9%
Cc1noc([C@@H]2C[C@H]3OCC[C@H]3N(Cc3cc(C)c(C)o3)C2)n1 | 8.87%
O=C(C1CCCC1)N1C[C@@H](c2ccsc2)[C@@H]2CN(C3CCCC3)CC[C@@H]21 | 41.7%
CS(=O)(=O)N1CCN(c2ccc3ccc(C(=O)NC4CC4)cn23)CC1 | 52.4%
COc1cccn(CC(=O)N2CCC3(CCNCC3)C2)c1=O | 10.9%
O=C1[C@@H]2CCN(Cc3ccc(F)cc3)C[C@@H]2OCCN1c1cccnc1 | 8.02%
O=C(CC1CC1)N[C@@H]1CN(C(=O)c2cccs2)C[C@@H]2CCCO[C@@H]21 | 0%
CC1=CC[C@@H]2CN(C(=O)c3ccc(-c4nnn(C)n4)cc3)C[C@@H]2C1 | 0.8%
CN(Cc1cccs1)C1CCC[C@@H]2CN(C(=O)c3cccn3C)C[C@H]12 (stereo not given in full) | 5.06%
CCn1ncc(CN2C[C@@H]3CCCN3C[C@@H]2CCSC)c1C | 8.99%
O=C1CC[C@@H]2[C@@H](CCN2C(=O)C2CCOCC2)N1CC1CC1 | 0%
Cn1cc(NC(=O)CCc2ccsc2)ccc1=O | 18.2%
O=C(C1CCOCC1)N1C[C@H]2CCC[C@@]2(COc2cccnc2)C1 | 12.8%
O=C(NCc1ccoc1)Nc1ccc(CN2CCOC2=O)cc1 | 3.25%
